Screening results as filed in PubChem.
An excerpt weighted towards active compounds, which were near 2.8% of everything screened.
DRD3 antagonist – D3 dopamine receptor (human) antagonism; P35462; D3R cells, DiscoveRx beta-arrestin luminescence, antagonist mode; stronger effect = lower value; max response, negative = inhibition, %; 360,000 tested, 2.5% active; AID 652054; in the data active = max response below about -50%; inconclusive = no clear call, values can overlap the other calls; note: % is set by controls: 0 for no effect and ±100 for the full control effect
Target sequence (P35462 whole entry, looked up): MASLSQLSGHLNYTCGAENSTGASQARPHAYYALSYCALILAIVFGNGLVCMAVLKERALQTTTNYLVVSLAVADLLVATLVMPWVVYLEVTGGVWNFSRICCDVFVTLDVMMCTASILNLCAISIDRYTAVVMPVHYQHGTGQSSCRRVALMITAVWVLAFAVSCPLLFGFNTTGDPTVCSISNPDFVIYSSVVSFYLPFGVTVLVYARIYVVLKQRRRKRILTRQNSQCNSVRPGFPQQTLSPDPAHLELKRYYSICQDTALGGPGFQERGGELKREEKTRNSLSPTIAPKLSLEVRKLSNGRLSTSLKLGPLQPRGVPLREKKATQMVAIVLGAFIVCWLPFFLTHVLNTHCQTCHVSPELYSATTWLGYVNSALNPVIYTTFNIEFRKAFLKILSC
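Cells expressing the human receptor were seeded at 1500 cells/well, incubated overnight at 37 degrees C in 5% CO2, then exposed to library compounds with dopamine controls for 90 minutes at 37 degrees C before luminescent detection.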
D3 ag – activates the human D3 dopamine receptor | P35462 | D3R DiscoveRx beta-arrestin cells, luminescence, 90 min | max activation, % | 410,000 tested, 0.58% active; in the data active = max activation above about 30%; note: 0% is about no effect
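Agonist-mode cell screen: cells plated at 1500/well and incubated overnight at 37 °C, then exposed to library compounds for 90 min at 37 °C. Detection reagent was added for 30–60 min at room temperature, and luminescence was read.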
Giardia kill – Giardia lamblia killing; Giardia lamblia trophozoite viability; activity change, % at 7.66 µM, hits read low; 340,000 tested, 0.15% active; AID 540267; in the data active = activity change below about -80%; inconclusive = between about -30% and that limit;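 note: parasites exposed to compound for two days anaerobically before the ATP read; % is set by controls: 0 for no effect and ±100 for the full control effect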
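Compounds were tested on trophozoites seeded at 100 cells/well and held 48 hrs at 37 deg C anaerobically. An ATP-based luminescent kit measured the remaining live cells.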
B2AR arrestin – recruits beta-arrestin to the human beta2-adrenergic receptor. 330,000 tested, 0.02% active. Potency, µM (top dose mostly 46.1 µM), for inactives: top-dose activation, hits mostly activators. AID 492947. beta-arrestin recruitment to beta2AR, cell-based reporter. P07550; active = well fitted activation curve with a large enough effect; inconclusive = small, poorly fitted or top-dose-only effect;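 note: potency is the fitted concentration of half-maximal effect; 0% = DMSO controls and full agonism = EC100 isoproterenol or metaproterenol; nearly all actives have a fitted effect of over 65% in size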
* hit, by the source's call; ? = inconclusive; . = no result given; ! = repeats disagree.

SMILES	DRD3 antagonist	D3 ag	Giardia kill	B2AR arrestin
O=C(O)c1ccc2c(c1)C(=O)N([C@@H](C(=O)O)C(c1ccccc1)c1ccccc1)C2=O	.	.	.	0%
OC(CNC1CCCc2ccccc21)COc1ccc2ccccc2c1 (stereo unspecified)	-4	-3	1	0%
COc1ccc(NC(=O)CSc2nnc(Cc3cccn3C)n2-c2ccc(C)cc2)cc1OC	106	30*	-11	0%
COc1ccc2c(c1)CCc1c(C(=O)Nc3ccc(OC)c(OC)c3)noc1-2	14	34*	-4	0%
Cc1ccc(CNC(=O)C2CCN(c3nn4cc(-c5ccc(F)cc5)nc4s3)CC2)cc1	.	2	.	.
Cc1cccc(CNc2ncnc3ccc(-c4ccc5c(ccn5C)c4)cc23)c1	.	.	.	-1%
Cc1ccc(-c2[nH]ncc2CNCc2ccccc2)cc1	.	.	0	.
O=C(CSc1n[nH]c(=O)n1C1CC1)Nc1cc(Cl)ccc1Oc1ccccc1	-18	32*	3	0%
CCCSc1nc(N)c2c3c(sc2n1)CN(C)CC3	-2	-22	0	0%
COc1ccc(C(CNC(=O)Cc2ccccc2Cl)N2CCCCC2)cc1 (stereo unspecified)	-86*	-28	0	0%
CCN(CCCC(=O)c1ccc(F)cc1)CCc1ccccc1	-28	32*	5	0%
CN(CCC#N)C(=O)COC(=O)c1nn(-c2ccccc2)c(=O)c2ccccc12	-58*	-7	23	0%
O=C(CSCc1nc2cccnc2n1C1CCCCC1)NCc1cccc(Br)c1	.	-22	.	.
CC1(C)OC(=O)C2(Cc3cc([N+](=O)[O-])ccc3N3CCCCCC32)C(=O)O1 (stereo unspecified)	.	.	-9	.
COc1cccc(-c2cc3nc(NCc4cccnc4)n(C)c(=O)c3s2)c1	15	10	.	.
CC(=O)Nc1nc(-c2ccc3c(c2)CC(C)N3C(=O)C2CC2)c(C)s1 (stereo unspecified)	15	7	17	0%
CCOc1ccc(S(=O)(=O)N(C)c2ccc(OCC(=O)NCC3CCCCC3)cc2)cc1	-79*	-11	2	0%
COc1ccc([C@H]2CC(=O)C=C(c3ccc(F)cc3OCc3ccccc3)C2)cc1	5	29	3	0%
C=CC(=O)N1C/C(=C/c2ccccc2)C(=O)/C(=C\c2ccccc2)C1	-62*	-19	26	.
COc1ccccc1Cc1c(-c2cccc(Br)c2)nc2ccc(Br)cn12	-20	-4	.	.
CCc1ccc(NC(=O)CN2CCc3ccccc3C2)cc1	-65*	-2	9	0%
CC(C)Cn1c(N)c(C(=O)COC(=O)/C=C/c2cccs2)c(=O)n(C)c1=O	1	33*	11	-1%
CCCOc1ccc(CSc2ncn[nH]2)cc1	-82*	-11	-6	0%
CCOC1=C2[C@@H](CN(S(=O)(=O)c3ccccc3C)[C@H]2c2ccc(Cl)cc2)[C@H]2C(=O)NC(=O)[C@H]2C1	-72*	-1	.	.
CC1(Oc2ccc(Cl)cc2)CCN(Cc2ccc(-c3ccccn3)cc2)C1 (stereo unspecified)	-121*	-9	.	.
SMILES	DRD3 antagonist	D3 ag	Giardia kill	B2AR arrestin
Cc1ccc(CN(Cc2ccco2)c2cnc(S(C)(=O)=O)nc2C(=O)Nc2ccc(Br)cc2)o1	.	-7	.	.
Cc1ccc(S(=O)(=O)c2cn(Cc3ccccc3)c3cc(N4CCOCC4)c(F)cc3c2=O)cc1	.	9	.	.
CC(C)(C)c1ccc(OCC(O)CN2CCc3ccccc3C2)cc1 (stereo unspecified)	-119*	-21	5	.
Cc1ccc(-c2nnc3ccc(SCC(=O)c4ccccc4)nn23)cc1	.	.	0	.
O=C(c1nc(-c2ccc(Cl)cc2)n2c1CCCCC2)N1CCN(c2ccc(F)cc2)CC1	.	1	.	.
CCCOc1cccc(C2C(C(=O)c3ccc(C)o3)=C(O)C(=O)N2CCN2CCOCC2)c1 (stereo unspecified)	-4	1	-9	0%
Cc1nc2nc(C)c(CCC(=O)NCc3ccccc3)c(C)n2n1	.	1	.	.
CCOC(=O)C1CCN(Cc2ccc(C(=O)OC)cc2)CC1	-53*	-33	-10	?
O=c1cc(-c2ccc(O)c(O)c2)oc2cc(O)cc(O)c12	55	43*	30	-1%
CCC1(c2ccccc2)NC(=O)N(CC(=O)NNC(=O)CCN2CCN(c3ccccc3)CC2)C1=O (stereo unspecified)	-56*	-11	-17	0%
CC(=O)OC(COc1ccccc1)Cn1cnc2cc(C)c(C)cc21 (stereo unspecified)	-59*	0	-25	0%
CC(=O)Nc1ccc(NC(=O)CN2CCN(c3cccc(C(F)(F)F)c3)CC2)cc1	-80*	-17	-2	0%
COC(=O)C[C@@H]1C=C[C@H](NC(=O)Cc2ccccn2)[C@@H](CO)O1	-1	30*	.	.
CCOC(=O)c1nn(C)c(=S)n(C)c1=O	4	-7	-7	.
COc1ccc(C(CNC(=O)c2ccc(NS(=O)(=O)c3ccc(F)c(C)c3)cc2)N2CCCC2)cc1 (stereo unspecified)	-22	-16	7	.
Cc1c(/C=N/N=C2\CCC3C4CCc5cc(O)ccc5C4CCC23C)cnn1C (stereo unspecified)	29	7	-20	-1%
CCN(CCCc1ccccc1)CCCc1ccccc1	-96*	-84	1	-1%
CC1CN(CCCCSc2ccc(Cl)cc2)CC(C)O1 (stereo unspecified)	7	9	58	?
FC(F)(F)c1ccccc1NC(=S)NC1CCN(Cc2ccccc2)CC1	-58*	-20	-4	0%
Cc1cc2oc(=O)cc(CN3CCN(Cc4ccccc4)CC3)c2cc1Cl	?	-15	4	0%
O=C(N/N=C/c1ccc(-c2ccc([N+](=O)[O-])cc2)o1)C(O)c1ccccc1 (stereo unspecified)	16	-5	51	0%
CCC(C)(C)n1nnnc1C(c1cc2ccc(OC)cc2[nH]c1=O)N1CCN(C2CCCCC2)CC1 (stereo unspecified)	-64*	-24	-13	-1%
COc1ccc(-n2sc3c(c2=S)-c2cc(OC)ccc2NC3(C)C)cc1	-11	4	-21	0%
CC1(C(=O)NCc2ccccc2)CSCC(=O)N1C1CCN(Cc2ccccc2)CC1 (stereo unspecified)	-17	-22	.	.
O=C(NC(=S)NC1CCN(Cc2ccccc2)CC1)c1ccc(F)cc1	?	-13	-6	0%
Cc1csc(NC(=O)c2sc3nc(-c4cccs4)ccc3c2N)n1	51	39*	-6	0%
C/C(=C\c1ccccc1)CN1CCC(C(=O)N2CCC(C)CC2)CC1	-26	-11	-3	0%
CCC(=O)Nc1ccc2c(c1)nc(CCN1CCN(c3ccccc3)CC1)n2C	-62*	6	32	0%
CCOC(=O)c1sc(=S)[nH]c1C	-52*	2	7	.
NC(=O)OC[C@@H]1[C@H](NC(=O)/C(=N\OCC(=O)O)c2csc(N)n2)C(=O)N1S(=O)(=O)O	.	1	.	.
